Dicer processing – inhibitors of human Dicer processing of pre-microRNA. Q9UPY3. cat-ELCCA pre-miR-21 Dicer processing, chemiluminescence; active compounds read high. z-score at 25 µM. hit rate 6% among 47,000; in the data active = z-score above about 3, passing the limit was not always enough;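 also: plate controls were vehicle for no effect and no enzyme for full effect; higher signal means more uncleaved substrate so more Dicer inhibition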
Target sequence (Q9UPY3 whole entry, looked up): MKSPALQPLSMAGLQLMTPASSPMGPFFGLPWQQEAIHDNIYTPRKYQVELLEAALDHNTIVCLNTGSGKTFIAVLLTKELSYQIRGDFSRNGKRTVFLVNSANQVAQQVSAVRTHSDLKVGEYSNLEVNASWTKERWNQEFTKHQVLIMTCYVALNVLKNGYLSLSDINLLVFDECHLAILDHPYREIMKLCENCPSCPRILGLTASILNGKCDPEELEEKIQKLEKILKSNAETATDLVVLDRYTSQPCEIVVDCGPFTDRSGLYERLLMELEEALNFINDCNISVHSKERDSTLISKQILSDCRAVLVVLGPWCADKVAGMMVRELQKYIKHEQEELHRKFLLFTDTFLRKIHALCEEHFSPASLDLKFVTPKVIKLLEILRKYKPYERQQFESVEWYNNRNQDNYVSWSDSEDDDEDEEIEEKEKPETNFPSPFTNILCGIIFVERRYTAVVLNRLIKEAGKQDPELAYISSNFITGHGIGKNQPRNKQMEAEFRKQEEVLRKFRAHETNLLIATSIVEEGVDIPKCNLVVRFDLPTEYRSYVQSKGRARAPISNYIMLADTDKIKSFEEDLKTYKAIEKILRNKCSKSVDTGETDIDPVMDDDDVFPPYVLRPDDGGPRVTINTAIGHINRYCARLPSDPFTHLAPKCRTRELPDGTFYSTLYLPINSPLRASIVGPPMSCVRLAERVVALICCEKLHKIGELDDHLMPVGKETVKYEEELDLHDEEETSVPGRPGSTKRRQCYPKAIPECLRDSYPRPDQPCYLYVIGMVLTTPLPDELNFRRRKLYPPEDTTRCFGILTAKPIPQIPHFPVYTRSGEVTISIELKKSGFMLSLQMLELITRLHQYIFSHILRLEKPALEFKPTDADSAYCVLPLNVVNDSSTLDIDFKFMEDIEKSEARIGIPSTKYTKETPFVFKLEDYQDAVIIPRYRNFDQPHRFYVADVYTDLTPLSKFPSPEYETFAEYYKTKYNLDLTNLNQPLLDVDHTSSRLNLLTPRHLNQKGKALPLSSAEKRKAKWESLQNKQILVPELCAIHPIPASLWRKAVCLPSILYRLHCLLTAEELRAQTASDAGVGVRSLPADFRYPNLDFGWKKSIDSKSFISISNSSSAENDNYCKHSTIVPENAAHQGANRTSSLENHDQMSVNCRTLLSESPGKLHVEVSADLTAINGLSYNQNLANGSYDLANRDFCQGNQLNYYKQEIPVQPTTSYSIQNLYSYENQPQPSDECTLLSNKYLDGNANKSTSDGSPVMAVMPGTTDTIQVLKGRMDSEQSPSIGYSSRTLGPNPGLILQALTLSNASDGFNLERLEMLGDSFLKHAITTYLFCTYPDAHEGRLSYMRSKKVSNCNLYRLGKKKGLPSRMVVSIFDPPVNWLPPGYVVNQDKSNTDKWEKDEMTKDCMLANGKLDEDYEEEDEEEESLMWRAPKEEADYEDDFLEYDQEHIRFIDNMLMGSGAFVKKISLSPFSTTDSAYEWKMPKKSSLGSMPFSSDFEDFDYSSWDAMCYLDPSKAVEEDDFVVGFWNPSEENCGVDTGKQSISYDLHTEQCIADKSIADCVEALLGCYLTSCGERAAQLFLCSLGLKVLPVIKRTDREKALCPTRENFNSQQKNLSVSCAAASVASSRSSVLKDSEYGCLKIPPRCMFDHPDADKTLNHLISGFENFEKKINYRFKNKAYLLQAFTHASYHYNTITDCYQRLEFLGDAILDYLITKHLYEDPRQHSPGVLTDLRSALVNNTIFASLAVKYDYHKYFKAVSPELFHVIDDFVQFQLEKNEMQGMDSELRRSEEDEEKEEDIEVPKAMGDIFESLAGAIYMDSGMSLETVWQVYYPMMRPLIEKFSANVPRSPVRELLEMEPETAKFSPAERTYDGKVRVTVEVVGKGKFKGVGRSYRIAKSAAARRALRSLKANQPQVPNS
Active calls of the source: *. The entries come from a sample that favours hits as a whole.

SMILES	Dicer processing
O=C(c1nn2c(c1Cl)NC(c1ccco1)CC2C(F)(F)F)N1CCN(c2ccccc2)CC1 (stereo not given)	5.3*
CC(C)NC(=O)C1c2ccccc2Oc2ccccc21	2.8
CCN(CC)C1=C(C(=O)c2ccccc2)N(CC(N)=O)S(=O)(=O)c2ccccc21	3.1*
COc1ccc(O)c(C2=NN3C(C2)c2ccccc2OC3c2cccs2)c1 (stereo not given)	11*
O=S(=O)(NNc1ncnc2ccsc12)c1ccc(Cl)cc1	0.21
COc1ccccc1C1Nc2ccc(C)cc2-c2cc(C)nn21 (stereo not given)	3.5*
COc1ccc(C2=NCCc3sccc32)cc1	0.24
COc1ccc(/C(O)=C2\C(=O)C(=O)N(CCCN(C)C)C2c2ccc(Cl)cc2)cc1 (stereo not given)	0.62
O=C(Nc1ccc(Br)cc1)N1CCN(c2ncc(Br)cn2)CC1	0.31
COc1ccc(C2C(C#N)=C3N=C(N)c4ccccc4N3C3=C2C(=O)CC(C)(C)C3)c(OC)c1 (stereo not given)	3
O=S(=O)(c1ccccc1)c1nc(-c2ccc(Cl)cc2)oc1N1CCOCC1	1.1
CCc1ccccc1NCN1C(=O)c2ccccc2C1=O	3.4*
O=C(Nc1ccc(-c2nc3ncccc3o2)cc1)c1ccc([N+](=O)[O-])o1	0.38
Cn1c(=O)c2c(nc(N)n2CC(=O)O)n(C)c1=O	-4.9
CC(=O)NC(Nc1ccccc1C)(C(F)(F)F)C(F)(F)F	-0.14
O=c1c2ccccc2nc2sc3ccc(Cl)cc3n12	-0.07
Cn1c(=O)c2c(nc(NCCO)n2CC(O)COc2ccccc2)n(C)c1=O (stereo not given)	-1.6
COc1cccc2ccc(=O)n(C)c12	2.1
CC1(C)CC(=O)C=C(SCC(=O)c2ccc(Cl)cc2)S1	-3.6
O=c1c2ccccc2oc2cc(O)ccc12	0.39
Nc1cccc(-c2cc(C(=O)O)c3ccccc3n2)c1	-0.8
C=CCN(C#N)c1nc(NC(C)C)nc(NC(C)C)n1	6.5*
N#CC1=C2N=C(N)c3ccccc3N2C2=C(C(=O)CC(c3ccccc3)C2)C1c1cccs1 (stereo not given)	3
CCc1cc2c(=O)c(-c3nc4ccccc4[nH]3)coc2c(CN2CCC(C)CC2)c1O	4.9*
COC(=O)C1=C(C(=O)c2ccc(C)cc2)C(c2cc(OC)ccc2OC)n2nnnc2N1 (stereo not given)	0.35
SMILES	Dicer processing
Cc1ccc(CSc2nc3c(c(-c4cccs4)c2C#N)CCCC3)cc1	-0.27
CCC(=O)Oc1ccc2oc(C)c(C(=O)OCCOC)c2c1	1.6
COc1cc2ncnc(N3CC(C)OC(C)C3)c2cc1OC (stereo not given)	0.89
CC(C)(C)c1cc2ncnc(NC3CCN(Cc4ccccc4)CC3)c2s1	-0.14
O=C1OC(COc2ccccc2)CN1c1ccccc1 (stereo not given)	3.4*
CSc1n[nH]c(-c2ccc(C(F)(F)F)cc2)n1	3.1
COc1ccc(C2CC(=O)C3=C(C2)NC(C)=C(C#N)C3c2ccc(F)cc2)cc1 (stereo not given)	4.5*
COC(=O)c1sccc1NNS(=O)(=O)c1ccccc1	0.65
C=CCNC(=S)NNC(=O)c1sc2nc(C)cc(C)c2c1N	4.2*
COc1ccc(/C(C)=N/OC(=O)c2ccc([N+](=O)[O-])cc2)cc1CN1CCCC1	0.69
CCOC(=O)c1c(C)oc2ccc(OC(=O)c3cc4ccccc4o3)cc12	-0.27
Cc1cc(C(C)(C)C)cc(S(=O)(=O)Nc2ccc(O)c(Sc3ncn[nH]3)c2)c1C	8.2
CC(C)S(=O)(=O)C/C(N)=N/OC(=O)c1cc(Cl)cc(Cl)c1	5.4*
O=C(O)CSc1nc2ccccc2s1	-1.8
Clc1ccc(Cn2nnc(N3CCCCC3)n2)cc1	14
Cc1ccc(CSc2nc(C)cc(=O)[nH]2)cc1	-1.6
N/C(=N\OC(=O)Nc1ccc(Cl)cc1)c1ncc([N+](=O)[O-])s1	-2.5
CCOc1cc(C(F)(F)F)cnc1C#N	-0.47
O=C(Nc1ccc(-n2nc(C(F)(F)F)cc2C(F)(F)F)cc1)c1ccc(Cl)cc1	-0.44
CO[C@H]1O[C@H](CO)[C@@H](OC(C)=O)[C@H](OC(C)=O)[C@H]1OC(C)=O	-0.58
O=C1OC(c2ccccc2)=N/C1=C\c1cccc([N+](=O)[O-])c1	1.7
C/C(=C\C#N)NC(=O)c1nccnc1C(=O)O	4.6*
O=C(CSCC(=O)c1ccc(Br)cc1)c1ccc(Br)cc1	-2.9
COc1ccc2c(c1)CCCN2C(=O)c1sc2ccccc2c1Cl	-1.1
Cc1cccc(NC(c2ccc(F)cc2)c2ccc3cccnc3c2O)n1 (stereo not given)	8.9*
SMILES	Dicer processing
COC(=O)c1ccccc1N1CC(C(=O)O)CC1=O (stereo not given)	2.3
O=C(Nc1ccccc1)N1CCN(c2nsc3ccccc23)CC1	0.9
COc1ccc(N2C(=O)C3C4C=CC(CC4)C3C2=O)cc1 (stereo not given)	1
COc1cc(NC(=O)C2CC(=O)N=C(N)S2)cc(OC)c1 (stereo not given)	2.3
O=C1/C(=C/c2cccs2)CCCc2ccccc21	0.41
O=C1c2ccccc2C(=O)N1CC1CN(CC(O)C(F)(F)F)CCO1 (stereo not given)	0.07
COC(=O)c1c(C)[nH]c(C)c1-c1ccno1	-0.49
Cc1ccnc(NC(c2cc(C)ccc2O)c2ccc3cccnc3c2O)c1 (stereo not given)	11*
Cc1cn(CCC(=O)Nc2nn(C)c3cccc(F)c23)c2ccccc12	0.42
O=C(COc1ccccc1)NC1C(=O)N2C(C(=O)O)=C(Cl)CSC12 (stereo not given)	-0.43
CC(=O)[C@H]1CC[C@H]2[C@@H]3CCC4=CC(=O)CC[C@]4(C)[C@H]3CC[C@]12C	1.4
CCOC(=O)c1cc2n(n1)C(C(F)(F)F)CC(c1ccccc1)N2 (stereo not given)	2.8
Cc1[nH]c2ccccc2c1C(=O)CSc1nnc(-c2ccco2)n1C	2.9
COC(=O)c1c(N)n(CCc2ccccc2)c2nc3ccccc3nc12	-6.3
CCOC(=O)Cn1c(=O)n(CC(=O)OCC)c2ccccc21	-1.1
CN(C)c1ccc(NS(=O)(=O)c2ccc(-c3csnn3)cc2)cc1	7*
Clc1ccc(/C=N/Nc2ncnc3sc4c(c23)CCCC4)cc1	1
Cc1ccc(C(=O)O)cc1N1C(=O)CCC1=O	4.7*
CC(C)(C)c1ccc(Oc2cc3c(cc2[N+](=O)[O-])C(=O)NC3=O)cc1	-0.26
O=S(=O)(NCc1ccccc1)c1cc(Br)c(Br)s1	0.96
COc1cc2c(cc1OC)C(c1ccc(F)cc1)C1=C(CC(C)(C)CC1=O)N2 (stereo not given)	2
OC1(c2cc(C(F)(F)F)cc(C(F)(F)F)c2)CC1	-0.26
O=C(CSc1nnc(SCC(=O)c2ccccc2)s1)c1ccccc1	-0.49
COC(=O)C1=C(C)NC2=C(C(=O)CC(C)(C)C2)C1c1cccc(F)c1 (stereo not given)	-0.96
CCCOc1ccc(C2Nc3ccc4ncccc4c3C3=C2C(=O)CCC3)cc1 (stereo not given)	0.05
SMILES	Dicer processing
COc1ccc(C(=O)O/C(=C/c2nccn2C(=O)c2ccc(OC)cc2)c2ccc(OC)cc2)cc1	-1.7
O=C1CSC(c2cn(-c3ccccc3)nc2-c2ccccc2)N1CCO (stereo not given)	-0.57
O=C(NCCC1=CCCCC1)C1c2ccccc2Oc2ccccc21	2.5
CCC(C)OC(=O)C(C)Oc1ccc2c(=O)c(Oc3ccc(C)cc3)coc2c1 (stereo not given)	4.2*
Cc1nc(N2C(=O)c3oc4ccccc4c(=O)c3C2c2ccc(O)cc2)sc1C (stereo not given)	-1.9
CCCC1=C(C(=O)OCC)C(c2ccccc2)n2c(nc3ccccc32)N1 (stereo not given)	-0.46
C=CCn1c2ccccc2c2nnc(SCC(=O)Nc3nnc(C(C)C)s3)nc21	0.47
O=C1C2CCCCC2C(=O)N1CC(=O)N1c2ccccc2CCc2ccccc21 (stereo not given)	0.79

From PubChem
